# Reference: PubChem BioAssay (EPA / NIEHS)
# Records with an inconclusive call do not appear. Active and inactive are the calls of the source. How the source made its calls, unless noted: active means hit-call score of the fitted dose curve at least 0.9, where 1 is the maximum; inactive means score below 0.9.
# Columns and labels:
# [1] = ATG_GAL4_TRANS: Attagene TRANS-FACTORIAL HepG2 Assay for GAL4 (Internal Marker) (AID 2282976; active means hit-call score of the fitted dose curve at least 0.9, where 1 is the maximum); settings: HepG2 Attagene TRANS GAL4 internal marker reporter
# Procedure, shortened: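 RT-PCR/capillary electrophoresis readout of reporter mRNA. HepG2, transient MRTU transfection (GAL4-UAS reporters), 24 h compound exposure. Background-control endpoint, positive direction vs DMSO baseline.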
# [2] = target: Oxysterols receptor LXR-alpha (Homo sapiens) (UniProt Q13133); test: ATG_LXRa_TRANS: Attagene TRANS-FACTORIAL HepG2 Assay for human Liver X Receptor alpha (LXRa) (AID 2282980; active means hit-call score of the fitted dose curve at least 0.9, where 1 is the maximum); settings: HepG2 Attagene TRANS reporter, LXRa transactivation
# Procedure, shortened: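 Read-out: reporter transcript levels by RT-PCR plus capillary electrophoresis, fluorescence intensity. Transiently transfected HepG2, exogenous NR-GAL4 chimera, GAL4-UAS reporters; 24 h compound exposure. Activity = increase over DMSO negative control.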
# [3] = ATG_M_06_TRANS: Attagene TRANS-FACTORIAL HepG2 Assay for M06 Transcription Factor (Internal Marker) (AID 2282983; active means hit-call score of the fitted dose curve at least 0.9, where 1 is the maximum); settings: HepG2 Attagene TRANS M06 internal marker reporter
# Procedure, shortened: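 After a 24 h chemical treatment of transfected HepG2, RNA underwent DNase I treatment, reverse transcription and reporter-specific PCR; labelled, HpaI-digested products were sized by capillary electrophoresis. Signal increase relative to DMSO defined activity.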
# [4] = ATG_M_32_TRANS: Attagene TRANS-FACTORIAL HepG2 Assay for M32 Transcription Factor (Internal Marker) (AID 2282984; active means hit-call score of the fitted dose curve at least 0.9, where 1 is the maximum;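 further: transcript level of a background control reporter unit measured by RT-PCR and capillary electrophoresis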); settings: HepG2 Attagene TRANS M32 internal marker reporter
# Procedure, shortened: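 HepG2 cells transiently transfected with multiple GAL4-UAS reporter transcription units, dosed for 24 hours; reporter mRNA quantified by RT-PCR, 6-FAM primer extension, HpaI digestion and capillary electrophoresis. Gain-of-signal fitted versus DMSO baseline; internal background-control marker.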
# [5] = target: Nuclear receptor subfamily 4 group A member 2 (Homo sapiens) (UniProt P43354); test: ATG_NURR1_TRANS: Attagene TRANS-FACTORIAL HepG2 Assay for human Nuclear Receptor Related Protein 1 (NURR1) (AID 2282985; active means hit-call score of the fitted dose curve at least 0.9, where 1 is the maximum); settings: HepG2 Attagene TRANS reporter, mRNA readout
# Procedure, shortened: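 HepG2 cells transiently transfected with GAL4-UAS reporter units and chimeric NR-Gal4 constructs; chemical exposure 24 h. Reporter mRNA quantified by RT-PCR, fluorescent labelling and capillary electrophoresis; gain of signal fitted relative to DMSO baseline.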
# [6] = target: Transcriptional activator Myb (Homo sapiens) (UniProt P10242); test: ATG_Myb_CIS: Attagene CIS-FACTORIAL HepG2 Assay for human Myeloblastosis (Myb) Proto-Oncogene Transcription Factor (AID 2282986); settings: HepG2 Attagene CIS-FACTORIAL Myb reporter transcription; actives raise or lower the signal
# Procedure, shortened: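 Endogenous transcription factor activity at a Myb-responsive cis element is reported in human liver HepG2 cells after 24 h chemical treatment. Reporter mRNA is detected by RT-PCR and capillary electrophoresis fluorescence, with DMSO as baseline.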
# [7] = target: Nuclear respiratory factor 1 (Homo sapiens) (UniProt Q16656); test: ATG_NRF1_CIS: Attagene CIS-FACTORIAL HepG2 Assay for human Nuclear Respiratory Factor 1 (NRF1) Orphan Gene (AID 2282987); settings: HepG2 NRF1 cis-element reporter, Attagene multiplex; actives raise or lower the signal
# Procedure, shortened: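 Human hepatoma HepG2 cells carrying transfected promoter-regulated reporter units were incubated with test chemicals for 24 h. Reporter transcripts were measured by RT-PCR plus capillary electrophoresis, and endpoints derived by bidirectional fitting with DMSO as baseline.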
# [8] = ATG_NFI_CIS: Attagene CIS-FACTORIAL HepG2 Assay for human Nuclear Factor I (NFI) (AID 2282989); settings: HepG2 cis-regulatory reporter, NFI response element transcription; actives raise or lower the signal
# Procedure, shortened: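 Cells: human liver HepG2, transiently transfected with promoter-regulated reporter transcription units. Exposure 24 h. Detection: fluorescent RT-PCR products separated by capillary electrophoresis, normalised to DMSO negative control.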
# [9] = target: Myc proto-oncogene protein (Homo sapiens) (UniProt P01106); test: ATG_Myc_CIS: Attagene CIS-FACTORIAL HepG2 Assay for human Myelocytomatosis (Myc) Proto-Oncogene Transcription Factor (AID 2282990); settings: HepG2, Attagene cis-reporter transcription factor activity; actives raise or lower the signal
# Procedure, shortened: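 HepG2 cells transiently transfected with multiple cis-promoter-driven reporter transcription units, so endogenous TF activity is read. After 24 h compound exposure, reporter mRNA was quantified by RT-PCR, 6-FAM labelling, HpaI digestion and capillary electrophoresis; bidirectional fit versus DMSO.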
# [10] = ATG_NRF2_ARE_CIS: Attagene CIS-FACTORIAL HepG2 Assay for human Nuclear Factor Erythroid 2 Related Factor 2 (NFR2) response to Antioxidant Response Elements (ARE) (AID 2282992); settings: HepG2 Attagene ARE/NRF2 reporter, transcription factor activity; actives raise or lower the signal;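 on AC50: reporter mRNA level measured by RT-PCR and capillary electrophoresis fluorescence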
# Procedure, shortened: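 Cis-factorial assay: transfected HepG2 reporter library, 24 h dosing, mRNA readout via RT-PCR/CE; DMSO-referenced bidirectional analysis.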
# [11] = ATG_Oct_MLP_CIS: Attagene CIS-FACTORIAL HepG2 Assay for human Octamer-Binding Transcription Factor (Oct) (AID 2282993); settings: HepG2 Attagene cis-factorial Oct reporter, mRNA; actives raise or lower the signal
# Procedure, shortened: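 HepG2, transient MRTU transfection, cis promoter elements; 24 h dosing; RT-PCR/CE fluorescence read-out of reporter mRNA; fit both directions vs DMSO.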
# [12] = target: Cellular tumor antigen p53 (Homo sapiens) (UniProt P04637); test: ATG_p53_CIS: Attagene CIS-FACTORIAL HepG2 Assay for human p53 Transcription Factor (AID 2282994); settings: HepG2 p53 cis-element reporter, Attagene mRNA; actives raise or lower the signal
# Procedure, shortened: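 Using HepG2 hepatoma cells carrying cis-acting multiplexed reporters, mRNA induction is detected after a 24 h exposure. Gain- and loss-of-signal responses are fitted relative to DMSO-treated cells.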
# [13] = BSK_3C_TissueFactor: BioMAP Diversity Plus: 3C Assay for Tissue Factor Biomarker Activity (AID 2282997); settings: BioMAP 3C HUVEC, tissue factor biomarker readout; actives raise or lower the signal
# Procedure, shortened: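 Human vascular primary cells (umbilical vein endothelium) received test chemical; Tissue Factor was determined by ELISA at 24 h, and both gain and loss of signal versus DMSO were fitted.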
# [14] = BSK_3C_uPAR: BioMAP Diversity Plus: 3C Assay for Urokinase-type plasminogen activator receptor (uPAR) Biomarker Activity (AID 2282998); settings: BioMAP 3C HUVEC, uPAR biomarker ELISA; actives raise or lower the signal
# Procedure, shortened: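 A multiplexed primary-cell system built on human umbilical vein endothelium was used, with chemical present for 24 h before reading. Cell-surface uPAR was detected by ELISA; signal change in either direction counted against DMSO.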
# [15] = target: Estrogen-related receptor gamma (Homo sapiens) (UniProt P62508); test: ATG_ERRg_TRANS: Attagene TRANS-FACTORIAL HepG2 Assay for human Estrogen-Related Receptor gamma (ERRg) (AID 2282977; active means hit-call score of the fitted dose curve at least 0.9, where 1 is the maximum;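 further: hits increase reporter signal over DMSO so potencies reflect activators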); settings: HepG2 Attagene TRANS reporter, ERRg transactivation
# Procedure, shortened: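 Transient HepG2 transfectants, 24 h compound exposure, GAL4-UAS reporter mRNA by RT-PCR/6-FAM labelling/capillary electrophoresis; positive direction vs DMSO.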
# [16] = target: Glucocorticoid receptor (Homo sapiens) (UniProt P04150); test: ATG_GR_TRANS: Attagene TRANS-FACTORIAL HepG2 Assay for human Glucocorticoid Receptor (GR) (AID 2282978; active means hit-call score of the fitted dose curve at least 0.9, where 1 is the maximum;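 further: activators score as hits since higher reporter transcript over DMSO is fitted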); settings: HepG2 Attagene TRANS GR reporter, mRNA transcription
# Procedure, shortened: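 Multiplexed TRANS reporter system, HepG2; 24 h exposure; RNA → oligo(dT) RT → reporter-specific PCR → 6-FAM primer extension → HpaI cut → CE fluorescence. Gain-of-signal vs DMSO.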
# [17] = target: Bile acid receptor (Homo sapiens) (UniProt Q96RI1); test: ATG_FXR_TRANS: Attagene TRANS-FACTORIAL HepG2 Assay for Farnesoid X Receptor (FXR) (AID 2282979; active means hit-call score of the fitted dose curve at least 0.9, where 1 is the maximum;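 further: hits raise reporter mRNA above DMSO so AC50 marks FXR activation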); settings: HepG2 Attagene TRANS FXR-GAL4 reporter transcription
# Procedure, shortened: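 Read-out: fluorescent reporter transcripts quantified by capillary electrophoresis after RT-PCR of total RNA. Source cells were HepG2 transiently carrying chimeric NR-GAL4 plus GAL4-UAS reporter units, dosed 24 h. Activity fitted upward relative to DMSO baseline.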
# [18] = target: Hepatocyte nuclear factor 4-alpha (Homo sapiens) (UniProt P41235); test: ATG_HNF4a_TRANS: Attagene TRANS-FACTORIAL HepG2 Assay for human Hepatocyte Nuclear Factor 4 alpha (HNF4a) (AID 2282982; active means hit-call score of the fitted dose curve at least 0.9, where 1 is the maximum); settings: HepG2 HNF4a transactivation reporter, mRNA readout
# Procedure, shortened: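 HepG2 cells transiently transfected with multiplexed GAL4-UAS reporter units responsive to chimeric NR-GAL4 proteins; compound exposure 24 h. Reporter mRNA quantified by RT-PCR, 6-FAM labelling, HpaI digestion and capillary electrophoresis; gain of signal versus DMSO baseline.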
# [19] = ATG_NF_kB_CIS: Attagene CIS-FACTORIAL HepG2 Assay for human Nuclear Factor Kappa B (NF-kB) (AID 2282991); settings: HepG2 Attagene cis-factorial NF-kB reporter mRNA; actives raise or lower the signal
# Procedure, shortened: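 Multiplexed cis-reporter assay in transiently transfected HepG2. 24 h treatment; RNA isolated, RT-PCR, labelled fragments resolved by CE. DMSO baseline.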
# [20] = target: Oxysterols receptor LXR-beta (Homo sapiens) (UniProt P55055); test: ATG_LXRb_TRANS: Attagene TRANS-FACTORIAL HepG2 Assay for human Liver X Receptor beta (LXRb) (AID 2282981; active means hit-call score of the fitted dose curve at least 0.9, where 1 is the maximum); settings: HepG2 Attagene TRANS GAL4-LXRb reporter, mRNA
# Procedure, shortened: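 HepG2 cells transiently transfected with multiple reporter transcription units carrying chimeric NR-Gal4 proteins acting on GAL4-UAS reporters; compound exposure 24 h. Reporter mRNA quantified by RT-PCR, 6-FAM labelling, HpaI digestion and capillary electrophoresis; gain of signal versus DMSO.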
# Oxysterols receptor LXR-alpha (Homo sapiens), sequence (Q13133 whole entry, looked up, the tested form may be a part): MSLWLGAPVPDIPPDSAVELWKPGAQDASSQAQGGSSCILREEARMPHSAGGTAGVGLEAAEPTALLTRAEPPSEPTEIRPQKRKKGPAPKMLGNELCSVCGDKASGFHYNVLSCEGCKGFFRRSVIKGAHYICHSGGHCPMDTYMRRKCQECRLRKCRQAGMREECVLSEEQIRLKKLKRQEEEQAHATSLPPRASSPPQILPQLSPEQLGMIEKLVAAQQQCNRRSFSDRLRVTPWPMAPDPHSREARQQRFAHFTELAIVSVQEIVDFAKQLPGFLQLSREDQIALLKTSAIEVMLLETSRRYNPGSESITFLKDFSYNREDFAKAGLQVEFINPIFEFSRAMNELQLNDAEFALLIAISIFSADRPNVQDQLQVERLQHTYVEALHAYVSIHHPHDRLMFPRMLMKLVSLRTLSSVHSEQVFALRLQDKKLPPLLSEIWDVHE
# Nuclear respiratory factor 1 (Homo sapiens), sequence (Q16656 whole entry, looked up): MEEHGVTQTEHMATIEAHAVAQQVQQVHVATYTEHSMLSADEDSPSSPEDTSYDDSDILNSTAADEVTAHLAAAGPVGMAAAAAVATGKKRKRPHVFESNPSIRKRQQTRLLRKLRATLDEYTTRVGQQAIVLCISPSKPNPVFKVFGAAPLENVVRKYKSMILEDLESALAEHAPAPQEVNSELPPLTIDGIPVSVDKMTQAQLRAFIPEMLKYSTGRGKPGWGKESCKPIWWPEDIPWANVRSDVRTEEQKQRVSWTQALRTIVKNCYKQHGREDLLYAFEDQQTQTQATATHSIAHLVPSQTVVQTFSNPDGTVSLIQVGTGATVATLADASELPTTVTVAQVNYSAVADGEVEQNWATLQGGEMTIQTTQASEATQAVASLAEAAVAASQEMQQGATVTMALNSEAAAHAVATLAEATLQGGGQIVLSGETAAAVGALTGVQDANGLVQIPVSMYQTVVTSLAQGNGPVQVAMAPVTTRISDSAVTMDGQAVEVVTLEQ
# Bile acid receptor (Homo sapiens), sequence (Q96RI1 whole entry, looked up, the tested form may be a part): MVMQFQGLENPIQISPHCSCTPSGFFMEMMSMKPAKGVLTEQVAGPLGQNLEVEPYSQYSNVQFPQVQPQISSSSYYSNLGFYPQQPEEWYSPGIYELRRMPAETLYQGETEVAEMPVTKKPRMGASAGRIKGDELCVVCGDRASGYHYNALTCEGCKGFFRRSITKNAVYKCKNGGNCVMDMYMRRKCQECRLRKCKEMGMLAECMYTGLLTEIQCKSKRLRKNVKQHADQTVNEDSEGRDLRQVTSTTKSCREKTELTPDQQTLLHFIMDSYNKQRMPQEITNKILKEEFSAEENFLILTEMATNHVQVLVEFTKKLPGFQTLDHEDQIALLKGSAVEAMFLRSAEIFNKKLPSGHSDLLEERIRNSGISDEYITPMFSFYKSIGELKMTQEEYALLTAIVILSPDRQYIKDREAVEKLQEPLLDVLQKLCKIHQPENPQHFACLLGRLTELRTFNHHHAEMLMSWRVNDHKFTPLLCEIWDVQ
# Transcriptional activator Myb (Homo sapiens), sequence (P10242 whole entry, looked up): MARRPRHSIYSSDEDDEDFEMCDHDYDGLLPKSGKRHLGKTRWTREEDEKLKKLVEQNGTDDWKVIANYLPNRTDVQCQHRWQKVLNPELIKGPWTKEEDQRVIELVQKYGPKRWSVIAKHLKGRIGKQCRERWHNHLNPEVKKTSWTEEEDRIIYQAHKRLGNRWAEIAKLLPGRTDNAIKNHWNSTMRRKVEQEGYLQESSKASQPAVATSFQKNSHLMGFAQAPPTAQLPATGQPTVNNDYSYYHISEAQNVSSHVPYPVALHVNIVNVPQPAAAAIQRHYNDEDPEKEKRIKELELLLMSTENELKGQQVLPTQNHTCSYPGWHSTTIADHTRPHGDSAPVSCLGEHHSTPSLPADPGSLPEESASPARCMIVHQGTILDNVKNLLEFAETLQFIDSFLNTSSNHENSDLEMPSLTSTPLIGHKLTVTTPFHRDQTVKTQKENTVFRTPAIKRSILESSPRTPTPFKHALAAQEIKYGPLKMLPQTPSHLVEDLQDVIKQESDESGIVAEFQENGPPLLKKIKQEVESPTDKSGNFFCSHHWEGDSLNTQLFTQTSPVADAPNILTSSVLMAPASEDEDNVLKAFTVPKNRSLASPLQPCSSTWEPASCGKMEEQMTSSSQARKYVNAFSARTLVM
# Nuclear receptor subfamily 4 group A member 2 (Homo sapiens), sequence (P43354 whole entry, looked up, the tested form may be a part): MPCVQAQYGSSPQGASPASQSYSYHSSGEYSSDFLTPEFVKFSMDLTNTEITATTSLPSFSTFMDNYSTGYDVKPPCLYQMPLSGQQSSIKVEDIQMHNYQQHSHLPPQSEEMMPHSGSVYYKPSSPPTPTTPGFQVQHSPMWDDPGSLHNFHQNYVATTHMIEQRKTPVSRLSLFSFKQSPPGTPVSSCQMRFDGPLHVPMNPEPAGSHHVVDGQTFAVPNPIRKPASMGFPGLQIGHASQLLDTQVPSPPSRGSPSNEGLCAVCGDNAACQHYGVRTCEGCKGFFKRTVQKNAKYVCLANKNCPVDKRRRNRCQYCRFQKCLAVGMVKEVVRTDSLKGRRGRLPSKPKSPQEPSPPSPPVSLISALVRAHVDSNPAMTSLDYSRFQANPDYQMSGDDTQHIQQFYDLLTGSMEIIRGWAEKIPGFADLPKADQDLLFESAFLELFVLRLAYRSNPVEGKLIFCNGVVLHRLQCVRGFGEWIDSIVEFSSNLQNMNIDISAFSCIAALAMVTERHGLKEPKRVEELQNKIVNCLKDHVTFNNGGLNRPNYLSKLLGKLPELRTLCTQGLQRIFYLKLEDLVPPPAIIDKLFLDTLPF
# Myc proto-oncogene protein (Homo sapiens), sequence (P01106 whole entry, looked up): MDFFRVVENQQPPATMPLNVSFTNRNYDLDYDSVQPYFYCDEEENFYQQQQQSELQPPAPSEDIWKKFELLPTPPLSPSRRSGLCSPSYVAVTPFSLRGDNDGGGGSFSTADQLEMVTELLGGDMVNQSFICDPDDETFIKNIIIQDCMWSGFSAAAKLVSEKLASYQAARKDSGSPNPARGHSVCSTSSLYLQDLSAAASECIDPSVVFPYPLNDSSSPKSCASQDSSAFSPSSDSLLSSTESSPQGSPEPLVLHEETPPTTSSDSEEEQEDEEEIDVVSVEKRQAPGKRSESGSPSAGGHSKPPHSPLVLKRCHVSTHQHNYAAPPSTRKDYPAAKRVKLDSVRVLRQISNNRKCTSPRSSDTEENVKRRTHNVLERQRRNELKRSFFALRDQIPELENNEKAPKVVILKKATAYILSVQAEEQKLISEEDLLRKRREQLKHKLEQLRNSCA
# Glucocorticoid receptor (Homo sapiens), sequence (P04150 whole entry, looked up): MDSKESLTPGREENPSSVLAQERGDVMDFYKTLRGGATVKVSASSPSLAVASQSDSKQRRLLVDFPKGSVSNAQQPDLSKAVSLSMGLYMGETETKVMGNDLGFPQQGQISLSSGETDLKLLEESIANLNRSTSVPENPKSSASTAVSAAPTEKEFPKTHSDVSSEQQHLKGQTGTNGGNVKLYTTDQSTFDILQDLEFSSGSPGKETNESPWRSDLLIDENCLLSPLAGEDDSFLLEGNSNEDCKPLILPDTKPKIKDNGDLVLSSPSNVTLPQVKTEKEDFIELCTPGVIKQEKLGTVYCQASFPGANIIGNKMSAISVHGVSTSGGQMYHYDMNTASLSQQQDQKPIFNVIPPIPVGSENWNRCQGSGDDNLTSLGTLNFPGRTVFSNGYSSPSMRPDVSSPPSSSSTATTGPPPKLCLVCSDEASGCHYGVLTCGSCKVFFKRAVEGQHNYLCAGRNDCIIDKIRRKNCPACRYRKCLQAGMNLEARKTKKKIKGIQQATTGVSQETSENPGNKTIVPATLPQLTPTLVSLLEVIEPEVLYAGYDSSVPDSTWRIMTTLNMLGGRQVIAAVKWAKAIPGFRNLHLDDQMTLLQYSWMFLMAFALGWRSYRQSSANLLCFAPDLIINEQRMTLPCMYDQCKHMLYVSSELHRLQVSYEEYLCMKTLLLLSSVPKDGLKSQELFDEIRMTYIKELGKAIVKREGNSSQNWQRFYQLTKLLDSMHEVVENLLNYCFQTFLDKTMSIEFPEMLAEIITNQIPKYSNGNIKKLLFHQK
# Hepatocyte nuclear factor 4-alpha (Homo sapiens), sequence (P41235 whole entry, looked up, the tested form may be a part): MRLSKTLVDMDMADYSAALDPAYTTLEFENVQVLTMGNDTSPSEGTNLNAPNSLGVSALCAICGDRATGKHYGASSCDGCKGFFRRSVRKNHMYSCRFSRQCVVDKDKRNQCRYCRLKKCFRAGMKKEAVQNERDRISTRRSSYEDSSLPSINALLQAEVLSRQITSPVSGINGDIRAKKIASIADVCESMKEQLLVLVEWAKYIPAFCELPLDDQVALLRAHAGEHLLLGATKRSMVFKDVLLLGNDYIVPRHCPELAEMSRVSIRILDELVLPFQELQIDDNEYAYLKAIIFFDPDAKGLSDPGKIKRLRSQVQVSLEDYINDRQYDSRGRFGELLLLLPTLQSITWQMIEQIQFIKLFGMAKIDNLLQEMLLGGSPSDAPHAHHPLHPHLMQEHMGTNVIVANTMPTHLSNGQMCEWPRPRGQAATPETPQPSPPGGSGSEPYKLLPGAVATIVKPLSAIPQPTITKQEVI
# Cellular tumor antigen p53 (Homo sapiens), sequence (P04637 whole entry, looked up): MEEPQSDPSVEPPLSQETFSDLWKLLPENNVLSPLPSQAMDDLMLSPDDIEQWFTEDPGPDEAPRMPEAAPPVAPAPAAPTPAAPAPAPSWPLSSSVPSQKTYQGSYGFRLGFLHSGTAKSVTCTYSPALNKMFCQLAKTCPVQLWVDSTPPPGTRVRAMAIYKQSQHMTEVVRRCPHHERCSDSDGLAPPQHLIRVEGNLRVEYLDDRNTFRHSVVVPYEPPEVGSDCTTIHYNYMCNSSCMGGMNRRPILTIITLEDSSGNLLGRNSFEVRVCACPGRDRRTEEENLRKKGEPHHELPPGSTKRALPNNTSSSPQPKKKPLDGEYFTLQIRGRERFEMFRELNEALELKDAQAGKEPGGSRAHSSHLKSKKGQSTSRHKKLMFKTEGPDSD
smiles,measurement,setting,value
Nc1ccc(Cl)cc1,outcome,[1],inactive
same,outcome,[2],inactive
same,outcome,[3],inactive
same,outcome,[4],inactive
same,outcome,[5],inactive
same,outcome,[6],inactive
same,outcome,[7],inactive
same,outcome,[8],inactive
same,outcome,[9],inactive
same,outcome,[10],inactive
same,outcome,[11],inactive
same,outcome,[12],inactive
same,outcome,[13],inactive
same,outcome,[14],inactive
Cc1ccc2c(c1N)C(=O)c1ccccc1C2=O,outcome,[15],inactive
same,outcome,[16],inactive
same,outcome,[17],inactive
same,outcome,[2],inactive
same,outcome,[18],inactive
same,outcome,[4],inactive
same,outcome,[5],inactive
same,outcome,[6],inactive
same,outcome,[7],inactive
same,outcome,[8],inactive
same,outcome,[9],inactive
same,AC50,[19],25.4 µM (active)
same,AC50,[10],42.4 µM (active)
same,outcome,[11],inactive
same,outcome,[12],inactive
same,AC50,[13],20 µM (active)
same,AC50,[14],3.89 µM (active)
O=NN1CCCC1,outcome,[1],inactive
same,outcome,[16],inactive
same,outcome,[2],inactive
same,outcome,[18],inactive
same,outcome,[4],inactive
same,outcome,[6],inactive
same,outcome,[7],inactive
same,outcome,[8],inactive
same,outcome,[9],inactive
same,outcome,[19],inactive
same,outcome,[10],inactive
same,outcome,[11],inactive
O=S(=O)(c1ccc(O)cc1)c1ccc(O)cc1,outcome,[16],inactive
same,outcome,[17],inactive
same,outcome,[2],inactive
same,outcome,[3],inactive
same,outcome,[4],inactive
same,outcome,[6],inactive
same,outcome,[7],inactive
same,outcome,[8],inactive
same,outcome,[9],inactive
same,outcome,[19],inactive
same,outcome,[10],inactive
same,outcome,[11],inactive
CC(=O)c1ccc(-c2ccccc2)cc1,outcome,[16],inactive
same,outcome,[17],inactive
same,outcome,[2],inactive
same,outcome,[20],inactive
same,outcome,[3],inactive
same,outcome,[4],inactive
same,outcome,[5],inactive
same,outcome,[6],inactive
same,outcome,[7],inactive
same,outcome,[8],inactive
same,outcome,[9],inactive
same,outcome,[19],inactive
same,outcome,[10],inactive
same,outcome,[11],inactive
